# Experimental data reported in PubChem BioAssay (Tox21).
# Unmarked numbers belong to inactive results. Records with an inconclusive call do not appear. A call without a number means that no potency is given here. The source made the active and inactive calls. Unless noted, calls follow the shape of the dose curve; as a rule, active = well fitted curve in the direction sought with a large enough effect in the repeat runs; inconclusive = weak or mixed curves; inactive = no such curve, though single readings can be large; an effect the other way counts as inactive or inconclusive.
# What was measured:
# [1] = qHTS assay for small molecule agonists of the p53 signaling pathway (AID 651631; calls by dose curve; also: nearly all actives have a fitted effect of over 15% in size)
# In short: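 HCT-116 p53RE-bla reporter line, 16 h compound treatment at 37 °C, then fluorescence after 2 h with B/G FRET substrate.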
# [2] = qHTS assay for small molecules that induce genotoxicity in human embryonic kidney cells expressing luciferase-tagged ATAD5 (AID 651632); also: nearly all actives have a fitted effect of over 15% in size
# In short: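 Luminescence read-out: after 16 hr compound exposure at 37C, ATAD5-luciferase HEK293T cells received Amplite, 30 min RT, then CCD imaging. A rise in signal marks genotoxic stress.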
# [3] = qHTS assay for small molecule agonists of the p53 signaling pathway - cell viability (AID 651633; calls by dose curve;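 also: p53RE-bla HCT reporter cells with a stable beta-lactamase p53 reporter; series mostly up to about 83 µM; nearly all actives have a fitted effect of over 30% in size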)
# In short: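 Viability counter-read: CellTiter-Glo luminescence (30 min, room temperature) in the same p53RE-bla plates. These plates had been exposed to compounds for 16 h at 37 C.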
# [4] = qHTS assay for small molecules that induce genotoxicity in human embryonic kidney cells expressing luciferase-tagged ATAD5 - cell viability (AID 651634; calls by dose curve; also: nearly all actives have a fitted effect of over 25% in size)
# In short: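 HEK293T ATAD5-luc cells, 2,000/well; compound 15.5 hr, 37C/5% CO2; CellTiter-Fluor 30 min, 37C; fluorescence read.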
# [5] = qHTS assay for small molecule disruptors of the mitochondrial membrane potential - cell viability (AID 720634; calls by dose curve;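 also: human HepG2 liver cancer cells; series mostly up to about 83 µM; nearly all actives have a fitted effect of over 20% in size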)
# In short: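 Luminescence from CellTiter-Glo (ATP content) gave viability in HepG2 cells, read in the same wells as the MMP dye assay after 1 hr compound exposure at 37 C.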
# [6] = qHTS assay for small molecule disruptors of the mitochondrial membrane potential (AID 720635); also: potency is read from the fitted curve at half-maximal effect
# In short: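 Mitochondrial membrane potential tracked with Mito-MPS dye, red aggregates (ex 540/em 590 nm) against green monomers (ex 490/em 535 nm). Compound treatment 1 hr at 37C, dye 30 min in HepG2.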
# [7] = qHTS assay to test for compound auto fluorescence at 590 nm (red) in HepG2 cells (AID 720674)
# In short: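 Red autofluorescence (Ex/Em 540/590 nm, Rose Bengal sodium equivalents) was measured in HepG2 cells, 2,000 per well in MEM plus 10% FBS, plated overnight at 37 C. Readings were taken 1 hr after adding 23 nL compound or DMSO, at 37 C and 5% CO2.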
# [8] = qHTS assay to test for compound auto fluorescence at 535 nm (green) in HepG2 cells (AID 720675)
# [9] = qHTS assay to test for compound auto fluorescence at 460 nm (blue) in HEK293 cells (AID 720678)
# In short: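 HEK293, 2,000 cells/well, 10% dialyzed FBS; attach 4-5 hr 37C; pin compound or DMSO; o/n 37C/5% CO2; fluorescence 405/460 nm; triamterene-equivalent units.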
# [10] = qHTS assay to test for compound auto fluorescence at 590 nm (red) in HEK293 cells (AID 720679)
# In short: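 Intensity at 540nm excitation and 590nm emission is reported as Rose Bengal sodium-equivalent autofluorescence. Measurements followed overnight exposure (37C, 5% CO2) of HEK293 cells, 2,000 per well, to 23 nL compound.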
# [11] = qHTS assay to test for compound auto fluorescence at 535 nm (green) in HEK293 cells (AID 720680)
# [12] = qHTS assay to test for compound auto fluorescence at 535 nm (green) in HEK293 cell free culture (AID 720682)
# In short: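 Steps: dispense DMEM/10% FBS into empty wells; pin in compound or DMSO; measure fluorescence at 485/535 nm. Values are fluorescein equivalents.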
# [13] = qHTS assay to test for compound auto fluorescence at 590 nm (red) in HEK293 cell free culture (AID 720683)
# In short: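 Red-channel autofluorescence of compounds in culture medium (DMEM, 10% FBS), no cells, measured at 540/590 nm. Rose Bengal sodium is the reference fluorophore for equivalence.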
# [14] = qHTS assay to test for compound auto fluorescence at 590 nm (red) in HepG2 cell free culture (AID 720684)
# In short: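 Cell-free; medium MEM + 10% FBS; compound or DMSO added by pintool; read Ex 540/Em 590 nm; Rose Bengal sodium as red reference fluorophore.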
# [15] = qHTS assay to test for compound auto fluorescence at 460 nm (blue) in HepG2 cell free culture (AID 720685)
# In short: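 Cell-free plates of MEM plus 10% FBS received 23 nL compound or DMSO vehicle; blue-channel (405/460 nm) intensity scored against triamterene as reference fluorophore.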
# [16] = qHTS assay to test for compound auto fluorescence at 535 nm (green) in HepG2 cell free culture (AID 720686)
# [17] = qHTS assay to test for compound auto fluorescence at 460 nm (blue) in HepG2 cells (AID 720687)
# In short: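 Blue-channel autofluorescence (Ex/Em 405/460 nm, triamterene-equivalent) was measured after 1 hr compound exposure at 37 C, 5% CO2. Cells were HepG2, plated overnight at 37 C in MEM plus 10% FBS.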
# [18] = target: Glucocorticoid receptor (Homo sapiens) (UniProt P04150); assay: qHTS assay to identify small molecule agonists of the glucocorticoid receptor (GR) signaling pathway (AID 720691; active = well fitted activation curve with a large enough effect in the signal ratio in the repeat runs, not every such curve was filed as active; the % refers to the signal ratio)
# In short: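 HeLa GR-bla reporter line; cells pre-incubated 4 h, compound in DMSO 18 h at 37 C; LiveBLAzer B/G FRET substrate 2 h RT; fluorescence intensity read-out.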
# [19] = target: Glucocorticoid receptor (Homo sapiens) (UniProt P04150); assay: qHTS assay to identify small molecule antagonists of the glucocorticoid receptor (GR) signaling pathway (AID 720692; active = well fitted inhibition curve with a large enough effect in the signal ratio in the repeat runs, not every such curve was filed as active; the % refers to the signal ratio)
# In short: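 Read-out: beta-lactamase FRET substrate fluorescence, 2 h at room temperature, in HeLa cells stably carrying a GRE-driven bla reporter. Compounds were co-incubated with 5 nM dexamethasone agonist (final) for 18 h at 37 C.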
# [20] = qHTS assay to test for compound auto fluorescence at 460 nm (blue) in HEK293 cell free culture (AID 720681)
# In short: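 Blue fluorescence (Ex 405/Em 460 nm, triamterene-equivalent) was read immediately after pin transfer of compound or DMSO into medium (DMEM, 10% FBS) without cells.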
# Chain of Glucocorticoid receptor (Homo sapiens) (P04150 whole entry, looked up): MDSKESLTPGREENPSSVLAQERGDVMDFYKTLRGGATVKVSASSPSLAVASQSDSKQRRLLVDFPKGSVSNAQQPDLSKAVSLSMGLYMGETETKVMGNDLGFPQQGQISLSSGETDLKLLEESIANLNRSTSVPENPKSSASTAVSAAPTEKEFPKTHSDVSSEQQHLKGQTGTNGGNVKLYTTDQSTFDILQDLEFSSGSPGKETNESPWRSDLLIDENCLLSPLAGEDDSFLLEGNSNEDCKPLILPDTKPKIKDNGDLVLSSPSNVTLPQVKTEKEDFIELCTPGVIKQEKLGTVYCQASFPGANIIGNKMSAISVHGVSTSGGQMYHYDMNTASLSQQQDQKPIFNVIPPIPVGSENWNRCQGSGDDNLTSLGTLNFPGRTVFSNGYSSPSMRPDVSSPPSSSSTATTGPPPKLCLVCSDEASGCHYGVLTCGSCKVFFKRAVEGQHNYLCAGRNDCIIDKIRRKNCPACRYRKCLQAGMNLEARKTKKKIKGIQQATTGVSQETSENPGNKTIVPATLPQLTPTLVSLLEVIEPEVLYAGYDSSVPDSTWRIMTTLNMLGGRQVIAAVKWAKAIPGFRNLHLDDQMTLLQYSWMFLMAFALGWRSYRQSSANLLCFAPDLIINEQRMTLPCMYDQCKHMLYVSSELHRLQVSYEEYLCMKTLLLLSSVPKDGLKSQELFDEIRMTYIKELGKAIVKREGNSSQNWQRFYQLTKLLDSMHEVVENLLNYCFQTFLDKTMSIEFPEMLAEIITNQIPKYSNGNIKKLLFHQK
compound,measurement,setting,value
CC/C(C)=N\O[Si](C)(O/N=C(\C)CC)O/N=C(\C)CC,outcome,[1],inactive
same,outcome,[2],inactive
same,outcome,[3],inactive
same,Potency,[4],inactive
same,outcome,[5],inactive
same,Potency,[6],inactive
same,outcome,[7],inactive
same,outcome,[8],inactive
same,outcome,[9],inactive
same,outcome,[10],inactive
same,outcome,[11],inactive
same,outcome,[12],inactive
same,outcome,[13],inactive
same,outcome,[14],inactive
same,outcome,[15],inactive
same,outcome,[16],inactive
same,outcome,[17],inactive
C/C(CC(C)C)=N\O,outcome,[1],inactive
same,outcome,[2],inactive
same,outcome,[3],inactive
same,Potency,[4],inactive
same,outcome,[5],inactive
same,Potency,[6],inactive
same,outcome,[7],inactive
same,outcome,[8],inactive
same,outcome,[9],inactive
same,outcome,[10],inactive
same,outcome,[11],inactive
same,outcome,[12],inactive
same,outcome,[13],inactive
same,outcome,[14],inactive
same,outcome,[15],inactive
same,outcome,[16],inactive
same,outcome,[17],inactive
same,Potency,[18],inactive
same,outcome,[19],inactive
Cc1cc(C)c(C(=O)O)c(C)c1,outcome,[1],inactive
same,outcome,[2],inactive
same,outcome,[3],inactive
same,Potency,[4],inactive
same,outcome,[5],inactive
same,Potency,[6],inactive
same,outcome,[7],inactive
same,outcome,[8],inactive
same,outcome,[9],inactive
same,outcome,[10],inactive
same,outcome,[11],inactive
same,outcome,[20],inactive
same,outcome,[12],inactive
same,outcome,[13],inactive
same,outcome,[14],inactive
same,outcome,[16],inactive
same,outcome,[17],inactive
same,Potency,[18],inactive
same,outcome,[19],inactive
CC(C)Nc1ccccc1,outcome,[1],inactive
same,outcome,[2],inactive
same,outcome,[3],inactive
same,Potency,[4],inactive
same,outcome,[5],inactive
same,Potency,[6],inactive
same,outcome,[7],inactive
same,outcome,[8],inactive
same,outcome,[9],inactive
same,outcome,[10],inactive
same,outcome,[11],inactive
same,outcome,[20],inactive
same,outcome,[12],inactive
same,outcome,[13],inactive
same,outcome,[14],inactive
same,outcome,[15],inactive
same,outcome,[16],inactive
same,Potency,[18],inactive
CC(=O)O[Si](C)(OC(C)=O)OC(C)=O,outcome,[1],inactive
same,outcome,[2],inactive
same,outcome,[3],inactive
same,Potency,[4],inactive
same,outcome,[5],inactive
same,Potency,[6],17.7 µM (active)
same,outcome,[7],inactive
same,outcome,[8],inactive
same,outcome,[9],inactive
same,outcome,[10],inactive
same,outcome,[11],inactive
same,outcome,[20],inactive
same,outcome,[12],inactive
same,outcome,[13],inactive
same,outcome,[14],inactive
same,outcome,[15],inactive
same,outcome,[16],inactive
same,outcome,[17],inactive
same,Potency,[18],inactive
same,outcome,[19],inactive
OCC1CCC(CO)CC1 (centres undefined),outcome,[1],inactive
same,outcome,[2],inactive
same,outcome,[3],inactive
same,Potency,[4],inactive
same,outcome,[5],inactive
same,Potency,[6],inactive
same,outcome,[7],inactive
same,outcome,[8],inactive
same,outcome,[9],inactive
same,outcome,[10],inactive
same,outcome,[11],inactive
same,outcome,[20],inactive
same,outcome,[12],inactive
same,outcome,[13],inactive
same,outcome,[14],inactive
same,outcome,[16],inactive
same,outcome,[17],inactive
same,Potency,[18],inactive
same,outcome,[19],inactive
Cc1ccc(C(C)NC(=O)[C@@H](NC(=O)OC(C)C)C(C)C)cc1 (some centres undefined),outcome,[1],inactive
same,outcome,[2],inactive
same,outcome,[3],inactive
same,Potency,[4],inactive
same,outcome,[5],inactive
same,Potency,[6],inactive
same,outcome,[7],inactive
same,outcome,[8],inactive
same,outcome,[9],inactive
same,outcome,[10],inactive
same,outcome,[11],inactive
same,outcome,[12],inactive
same,outcome,[13],inactive
same,outcome,[14],inactive
same,outcome,[15],inactive
same,outcome,[16],inactive
same,Potency,[18],inactive
same,outcome,[19],inactive
c1ccc2c(CC3=NCCN3)cccc2c1,outcome,[1],inactive
same,outcome,[2],inactive
same,outcome,[3],inactive
same,Potency,[4],inactive
same,outcome,[5],inactive
same,Potency,[6],inactive
same,outcome,[7],inactive
same,outcome,[8],inactive
same,outcome,[9],inactive
same,outcome,[10],inactive
same,outcome,[11],inactive
same,outcome,[12],inactive
same,outcome,[13],inactive
same,outcome,[14],inactive
same,outcome,[16],inactive
same,outcome,[17],inactive
CC(C)c1ccc(C=O)cc1,outcome,[1],inactive
same,outcome,[2],inactive
same,outcome,[3],inactive
same,Potency,[4],inactive
same,outcome,[5],inactive
same,Potency,[6],inactive
same,outcome,[7],inactive
same,outcome,[8],inactive
same,outcome,[9],inactive
same,outcome,[10],inactive
same,outcome,[11],inactive
same,outcome,[20],inactive
same,outcome,[12],inactive
same,outcome,[13],inactive
same,outcome,[14],inactive
same,outcome,[16],inactive
same,outcome,[17],inactive
same,Potency,[18],inactive
same,outcome,[19],inactive
CN(C)CCCCl,outcome,[1],inactive
same,outcome,[2],inactive
same,outcome,[3],inactive
same,Potency,[4],inactive
same,outcome,[5],inactive
same,Potency,[6],inactive
same,outcome,[7],inactive
same,outcome,[8],inactive
same,outcome,[9],inactive
same,outcome,[10],inactive
same,outcome,[11],inactive
same,outcome,[20],inactive
same,outcome,[12],inactive
same,outcome,[13],inactive
same,outcome,[14],inactive
same,outcome,[15],inactive
same,outcome,[16],inactive
same,Potency,[18],inactive
same,outcome,[19],inactive
CCCCOC(=O)C(C)O (centres undefined),outcome,[1],inactive
same,outcome,[2],inactive
same,outcome,[3],inactive
same,Potency,[4],inactive
same,outcome,[5],inactive
same,Potency,[6],inactive
same,outcome,[7],inactive
same,outcome,[8],inactive
same,outcome,[9],inactive
same,outcome,[10],inactive
same,outcome,[11],inactive
same,outcome,[12],inactive
same,outcome,[13],inactive
same,outcome,[14],inactive
same,outcome,[16],inactive
same,Potency,[18],inactive
same,outcome,[19],inactive
O=C(O)CONC(=O)c1ccccc1,outcome,[1],inactive
same,outcome,[2],inactive
same,outcome,[3],inactive
same,Potency,[4],inactive
same,outcome,[5],inactive
same,outcome,[7],inactive
same,outcome,[8],inactive
same,outcome,[9],inactive
same,outcome,[10],inactive
same,outcome,[11],inactive
same,outcome,[20],inactive
same,outcome,[12],inactive
same,outcome,[13],inactive
same,outcome,[14],inactive
same,outcome,[15],inactive
same,outcome,[16],inactive
same,outcome,[17],inactive
COC(C)(OC)OC,outcome,[1],inactive
same,outcome,[2],inactive
same,outcome,[3],inactive
same,Potency,[4],inactive
same,outcome,[5],inactive
same,outcome,[7],inactive
same,outcome,[8],inactive
same,outcome,[9],inactive
same,outcome,[10],inactive
same,outcome,[11],inactive
same,outcome,[20],inactive
same,outcome,[12],inactive
same,outcome,[13],inactive
same,outcome,[14],inactive
same,outcome,[16],inactive
same,outcome,[17],inactive
same,Potency,[18],inactive
same,outcome,[19],inactive
CN1CCOC(c2ccccc2)c2ccccc2C1 (centres undefined),outcome,[1],inactive
same,outcome,[2],inactive
same,outcome,[3],inactive
same,Potency,[4],inactive
same,outcome,[5],inactive
same,"fluorescence, relative to Rose Bengal",[7],-0.228% [at 18.6 µM]
same,"fluorescence, % of fluorescein control",[8],0.0561% [at 18.6 µM]
same,"fluorescence, % of triamterene",[9],-0.11% [at 18.6 µM]
same,"fluorescence, % of fluorescent control",[10],0.0791% [at 18.6 µM]
same,"fluorescence, % of fluorescein",[11],-0.0031% [at 18.6 µM]
same,"fluorescence, % of fluorescent control",[20],-0.103% [at 18.6 µM]
same,activity change,[12],-0.0245% [at 18.6 µM]
same,"fluorescence, % of fluorescent control",[13],-0.107% [at 18.6 µM]
same,"fluorescence, % of Rose Bengal",[14],0.115% [at 18.6 µM]
same,"fluorescence, % of fluorescent control",[15],-0.0245% [at 18.6 µM]
same,"fluorescence, % of fluorescein control",[16],0.0063% [at 18.6 µM]
same,"fluorescence, % of fluorescent control",[17],0.0046% [at 18.6 µM]
CCO,outcome,[1],inactive
same,outcome,[2],inactive
same,outcome,[3],inactive
same,Potency,[4],inactive
same,outcome,[5],inactive
same,outcome,[7],inactive
same,outcome,[8],inactive
same,outcome,[9],inactive
same,outcome,[10],inactive
same,outcome,[11],inactive
same,outcome,[12],inactive
same,outcome,[13],inactive
same,outcome,[14],inactive
same,outcome,[15],inactive
same,outcome,[16],inactive
same,Potency,[18],inactive
